# Experimental data from the supplement of paper PMC7765376.
# Structures can show the parent of a compound that is named as a salt. Over roughly 1,500 compounds, “Excess HSA synergy score (sum over dose matrix of excess over highest single agent)” has its median near 43; the lowest 2% begin near -900. The sample as a whole holds a higher share of the lowest values than the screen did.
# Test system: PEO-1
# Assay: Excess HSA synergy score (sum over dose matrix of excess over highest single agent) (score (summed % response)); higher = less synergy / more antagonism (negative = synergy)
# Settings: 72 h, read-out: viability/apoptosis luminescence (CellTiter-Glo or Caspase3-Glo / not stated per table)
# [1] = matrix design: 6x6, 5-fold dilutions (primary screen)
# [2] = matrix design: 10x10, 9-step dilutions (confirmatory)
SMILES,Excess HSA synergy score [1],Excess HSA synergy score [2]
CO/N=C(\C(=O)N[C@@H]1C(=O)N2C(C(=O)O)=C(Cn3ccc(=N)n3CCO)CS[C@H]12)c1csc(N)n1 [Cefoselis sulfate] + CC[C@H](NC(=O)[C@H](C)NC)C(=O)N1C[C@@H](O)C[C@H]1Cc1c(-c2[nH]c3cc(F)ccc3c2C[C@@H]2C[C@H](O)CN2C(=O)[C@H](CC)NC(=O)[C@H](C)NC)[nH]c2cc(F)ccc12 [Birinapant],200,
Nc1ccn([C@@H]2CO[C@H](CO)O2)c(=O)n1 [Troxacitabine] + CC[C@H](NC(=O)[C@H](C)NC)C(=O)N1C[C@@H](O)C[C@H]1Cc1c(-c2[nH]c3cc(F)ccc3c2C[C@@H]2C[C@H](O)CN2C(=O)[C@H](CC)NC(=O)[C@H](C)NC)[nH]c2cc(F)ccc12 [Birinapant],152,
Cc1[nH]c2ccccc2c1CCNCc1ccc(/C=C/C(=O)NO)cc1 [Panobinostat] + CC[C@H](NC(=O)[C@H](C)NC)C(=O)N1C[C@@H](O)C[C@H]1Cc1c(-c2[nH]c3cc(F)ccc3c2C[C@@H]2C[C@H](O)CN2C(=O)[C@H](CC)NC(=O)[C@H](C)NC)[nH]c2cc(F)ccc12 [Birinapant],-159,-1360
CC[C@]12C=CCN3CC[C@@]4(c5cc([C@@]6(C(=O)OC)C[C@@H]7C[C@@H](C(C)(F)F)CN(Cc8c6[nH]c6ccccc86)C7)c(OC)cc5N(C)[C@H]4[C@@](O)(C(=O)OC)[C@@H]1OC(C)=O)[C@@H]32 [Vinflunine] + CC[C@H](NC(=O)[C@H](C)NC)C(=O)N1C[C@@H](O)C[C@H]1Cc1c(-c2[nH]c3cc(F)ccc3c2C[C@@H]2C[C@H](O)CN2C(=O)[C@H](CC)NC(=O)[C@H](C)NC)[nH]c2cc(F)ccc12 [Birinapant],-106,-752
Nc1ccccc1NC(=O)c1ccc(CNC(=O)OCc2cccnc2)cc1 [Entinostat] + CC[C@H](NC(=O)[C@H](C)NC)C(=O)N1C[C@@H](O)C[C@H]1Cc1c(-c2[nH]c3cc(F)ccc3c2C[C@@H]2C[C@H](O)CN2C(=O)[C@H](CC)NC(=O)[C@H](C)NC)[nH]c2cc(F)ccc12 [Birinapant],-296,
Nc1ccn([C@@H]2O[C@H](CO)[C@@H](O)[C@H]2O)c(=O)n1 [Cytidine] + CC[C@H](NC(=O)[C@H](C)NC)C(=O)N1C[C@@H](O)C[C@H]1Cc1c(-c2[nH]c3cc(F)ccc3c2C[C@@H]2C[C@H](O)CN2C(=O)[C@H](CC)NC(=O)[C@H](C)NC)[nH]c2cc(F)ccc12 [Birinapant],170,
Nc1ccccc1NC(=O)c1ccc(CNc2nccc(-c3cccnc3)n2)cc1 [Mocetinostat] + CC[C@H](NC(=O)[C@H](C)NC)C(=O)N1C[C@@H](O)C[C@H]1Cc1c(-c2[nH]c3cc(F)ccc3c2C[C@@H]2C[C@H](O)CN2C(=O)[C@H](CC)NC(=O)[C@H](C)NC)[nH]c2cc(F)ccc12 [Birinapant],-263,-1360
CC(C)N(CC[C@H](c1ccccc1)c1cc(CO)ccc1O)C(C)C + CC[C@H](NC(=O)[C@H](C)NC)C(=O)N1C[C@@H](O)C[C@H]1Cc1c(-c2[nH]c3cc(F)ccc3c2C[C@@H]2C[C@H](O)CN2C(=O)[C@H](CC)NC(=O)[C@H](C)NC)[nH]c2cc(F)ccc12 [Birinapant],309,
CCCCCCCCc1ccc(CCC(N)(CO)CO)cc1 [Fingolimod hydrochloride] + CC[C@H](NC(=O)[C@H](C)NC)C(=O)N1C[C@@H](O)C[C@H]1Cc1c(-c2[nH]c3cc(F)ccc3c2C[C@@H]2C[C@H](O)CN2C(=O)[C@H](CC)NC(=O)[C@H](C)NC)[nH]c2cc(F)ccc12 [Birinapant],-38.3,
O=C(c1ccc(F)c(F)c1Nc1ccc(I)cc1F)N1CC(O)([C@@H]2CCCCN2)C1 [Cobimetinib] + CC[C@H](NC(=O)[C@H](C)NC)C(=O)N1C[C@@H](O)C[C@H]1Cc1c(-c2[nH]c3cc(F)ccc3c2C[C@@H]2C[C@H](O)CN2C(=O)[C@H](CC)NC(=O)[C@H](C)NC)[nH]c2cc(F)ccc12 [Birinapant],148,
Nc1ccn([C@@H]2O[C@H](CO)[C@@H](O)[C@@H]2O)c(=O)n1 [Cytarabine] + CC[C@H](NC(=O)[C@H](C)NC)C(=O)N1C[C@@H](O)C[C@H]1Cc1c(-c2[nH]c3cc(F)ccc3c2C[C@@H]2C[C@H](O)CN2C(=O)[C@H](CC)NC(=O)[C@H](C)NC)[nH]c2cc(F)ccc12 [Birinapant],-388,-1320
O=C(/C=C/c1cccc(S(=O)(=O)Nc2ccccc2)c1)NO [Belinostat] + CC[C@H](NC(=O)[C@H](C)NC)C(=O)N1C[C@@H](O)C[C@H]1Cc1c(-c2[nH]c3cc(F)ccc3c2C[C@@H]2C[C@H](O)CN2C(=O)[C@H](CC)NC(=O)[C@H](C)NC)[nH]c2cc(F)ccc12 [Birinapant],-26.7,
CC(=O)NCC(=O)N1[C@@H]2CC[C@H]1c1ccc(Nc3ncc(C(F)(F)F)c(NC4CCC4)n3)cc12 + CC[C@H](NC(=O)[C@H](C)NC)C(=O)N1C[C@@H](O)C[C@H]1Cc1c(-c2[nH]c3cc(F)ccc3c2C[C@@H]2C[C@H](O)CN2C(=O)[C@H](CC)NC(=O)[C@H](C)NC)[nH]c2cc(F)ccc12 [Birinapant],-154,
CCCCN1CCC(CNC(=O)c2c3n(c4ccccc24)CCCO3)CC1 [Piboserod hydrochloride] + CC[C@H](NC(=O)[C@H](C)NC)C(=O)N1C[C@@H](O)C[C@H]1Cc1c(-c2[nH]c3cc(F)ccc3c2C[C@@H]2C[C@H](O)CN2C(=O)[C@H](CC)NC(=O)[C@H](C)NC)[nH]c2cc(F)ccc12 [Birinapant],-0.918,
CC(/C=C1\SC(=S)N(CC(=O)O)C1=O)=C\c1ccccc1 [Epalrestat] + CC[C@H](NC(=O)[C@H](C)NC)C(=O)N1C[C@@H](O)C[C@H]1Cc1c(-c2[nH]c3cc(F)ccc3c2C[C@@H]2C[C@H](O)CN2C(=O)[C@H](CC)NC(=O)[C@H](C)NC)[nH]c2cc(F)ccc12 [Birinapant],114,
N#CC(=Cc1ccc(O)c(O)c1)C(=O)NCc1ccccc1 [Tyrphostin B42] + CC[C@H](NC(=O)[C@H](C)NC)C(=O)N1C[C@@H](O)C[C@H]1Cc1c(-c2[nH]c3cc(F)ccc3c2C[C@@H]2C[C@H](O)CN2C(=O)[C@H](CC)NC(=O)[C@H](C)NC)[nH]c2cc(F)ccc12 [Birinapant],83.7,
Nc1ccn([C@@H]2O[C@H](CO)[C@@H](O)C2(F)F)c(=O)n1 [Gemcitabine] + CC[C@H](NC(=O)[C@H](C)NC)C(=O)N1C[C@@H](O)C[C@H]1Cc1c(-c2[nH]c3cc(F)ccc3c2C[C@@H]2C[C@H](O)CN2C(=O)[C@H](CC)NC(=O)[C@H](C)NC)[nH]c2cc(F)ccc12 [Birinapant],-59.3,-1130
C/C=C/C[C@@H](C)C(=O)[C@H]1C(=O)N[C@@H](C(C)C)C(=O)N(C)CC(=O)N(C)[C@@H](CC(C)C)C(=O)N[C@@H](C(C)C)C(=O)N(C)[C@@H](CC(C)C)C(=O)N[C@@H](C)C(=O)N[C@H](C)C(=O)N(C)[C@@H](CC(C)C)C(=O)N(C)[C@@H](CC(C)C)C(=O)N(C)[C@@H](C(C)C)C(=O)N1C [Valspodar] + CC[C@H](NC(=O)[C@H](C)NC)C(=O)N1C[C@@H](O)C[C@H]1Cc1c(-c2[nH]c3cc(F)ccc3c2C[C@@H]2C[C@H](O)CN2C(=O)[C@H](CC)NC(=O)[C@H](C)NC)[nH]c2cc(F)ccc12 [Birinapant],173,
Nc1ncn([C@@H]2O[C@H](CO)[C@@H](O)[C@H]2O)c(=O)n1 [5-Azacitidine] + CC[C@H](NC(=O)[C@H](C)NC)C(=O)N1C[C@@H](O)C[C@H]1Cc1c(-c2[nH]c3cc(F)ccc3c2C[C@@H]2C[C@H](O)CN2C(=O)[C@H](CC)NC(=O)[C@H](C)NC)[nH]c2cc(F)ccc12 [Birinapant],-38.5,
O=C(/C=C/c1ccc(CN(CCO)CCc2c[nH]c3ccccc23)cc1)NO [Dacinostat] + CC[C@H](NC(=O)[C@H](C)NC)C(=O)N1C[C@@H](O)C[C@H]1Cc1c(-c2[nH]c3cc(F)ccc3c2C[C@@H]2C[C@H](O)CN2C(=O)[C@H](CC)NC(=O)[C@H](C)NC)[nH]c2cc(F)ccc12 [Birinapant],-67.4,
Nc1ccn([C@@H]2CS[C@H](CO)O2)c(=O)n1 [Lamivudine] + CC[C@H](NC(=O)[C@H](C)NC)C(=O)N1C[C@@H](O)C[C@H]1Cc1c(-c2[nH]c3cc(F)ccc3c2C[C@@H]2C[C@H](O)CN2C(=O)[C@H](CC)NC(=O)[C@H](C)NC)[nH]c2cc(F)ccc12 [Birinapant],228,
O=C(/C=C/c1cccnc1)NCCCCC1CCN(C(=O)c2ccccc2)CC1 [Daporinad] + CC[C@H](NC(=O)[C@H](C)NC)C(=O)N1C[C@@H](O)C[C@H]1Cc1c(-c2[nH]c3cc(F)ccc3c2C[C@@H]2C[C@H](O)CN2C(=O)[C@H](CC)NC(=O)[C@H](C)NC)[nH]c2cc(F)ccc12 [Birinapant],312,
Cc1ccc(NC(=O)c2ccc(CN3CCN(C)CC3)cc2)cc1Nc1nccc(-c2cccnc2)n1 [Imatinib] + CC[C@H](NC(=O)[C@H](C)NC)C(=O)N1C[C@@H](O)C[C@H]1Cc1c(-c2[nH]c3cc(F)ccc3c2C[C@@H]2C[C@H](O)CN2C(=O)[C@H](CC)NC(=O)[C@H](C)NC)[nH]c2cc(F)ccc12 [Birinapant],-103,
COc1ccc(-c2cc3c(C)nc(N)nc3n([C@H]3CC[C@H](OCCO)CC3)c2=O)cn1 + CC[C@H](NC(=O)[C@H](C)NC)C(=O)N1C[C@@H](O)C[C@H]1Cc1c(-c2[nH]c3cc(F)ccc3c2C[C@@H]2C[C@H](O)CN2C(=O)[C@H](CC)NC(=O)[C@H](C)NC)[nH]c2cc(F)ccc12 [Birinapant],-32.5,
